Where “and” joins values, the source holds several entries; their conditions need not be identical. Equal values may be shown once. Records with an inconclusive call do not appear. Some structures have more than one record in an assay (separate samples or runs), and their calls can disagree. Calls of active or inactive are those of the source. The calls were made as follows: active = hit-call score of the fitted dose curve at least 0.9, where 1 is the maximum; inconclusive = response in the unintended direction; inactive = score below 0.9.
Legend:
[1] = ATG_M_06_XSP2: Attagene TRANS-FACTORIAL Multi-Species (XSP2) HepG2 Assay for M06 Transcription Factor (Internal Marker) (AID 2283811);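 also: hits are increases in signal above the DMSO baseline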
Outline: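 Cells of the human liver line HepG2 carried transfected reporter transcription units and were treated for 24 h. Induced reporter transcripts were detected by fluorescence after RT-PCR and capillary electrophoresis, with activity fitted in the gain direction against DMSO.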

[2] = test system: turtle Estrogen Receptor (ERa), gene 101933533; test: ATG_trERa_XSP2: Attagene TRANS-FACTORIAL Multi-Species (XSP2) HepG2 Assay for turtle Estrogen Receptor (ERa) (AID 2283812);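 also: actives raise reporter signal above DMSO so AC50 reflects agonist activity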
Outline: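 Readout is reporter mRNA quantified by RT-PCR with capillary electrophoresis after 24 h compound exposure, increase relative to DMSO. Uses transiently transfected human HepG2 liver cells carrying a chimeric turtle ERa-Gal4 receptor driving GAL4-UAS reporters.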

[3] = target: Estrogen receptor beta (Homo sapiens) (UniProt Q92731); test: ATG_hERb_XSP2: Attagene TRANS-FACTORIAL Multi-Species (XSP2) HepG2 Assay for human Estrogen Receptor (ERb) (AID 2283813);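 also: actives raise reporter mRNA above DMSO so AC50 reflects agonist induction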
Sequence of Estrogen receptor beta (Homo sapiens) (Q92731 whole entry, looked up, the tested form may be a part): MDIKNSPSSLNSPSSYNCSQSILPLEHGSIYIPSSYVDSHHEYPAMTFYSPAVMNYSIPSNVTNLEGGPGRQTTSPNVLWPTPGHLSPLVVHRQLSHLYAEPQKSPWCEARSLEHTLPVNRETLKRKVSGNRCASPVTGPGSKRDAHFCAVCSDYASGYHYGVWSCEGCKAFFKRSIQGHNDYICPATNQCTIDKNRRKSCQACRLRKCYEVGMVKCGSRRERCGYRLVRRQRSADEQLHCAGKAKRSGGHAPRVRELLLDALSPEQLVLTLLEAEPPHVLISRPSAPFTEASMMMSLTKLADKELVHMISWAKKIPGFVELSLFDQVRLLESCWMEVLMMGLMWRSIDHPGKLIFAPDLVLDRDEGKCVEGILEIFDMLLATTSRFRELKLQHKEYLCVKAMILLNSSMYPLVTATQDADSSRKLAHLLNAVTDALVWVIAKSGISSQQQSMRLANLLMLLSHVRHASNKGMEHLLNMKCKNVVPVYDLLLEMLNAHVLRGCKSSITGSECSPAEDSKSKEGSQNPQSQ
Outline: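 Transient TRANS reporter system in HepG2: after 24 h of chemical, RNA is reverse-transcribed, reporter cDNA amplified, FAM-labelled and sized by capillary electrophoresis. Induction of the human ERb-Gal4 reporter is measured relative to DMSO.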

[4] = test system: turtle Androgen Receptor (AR), gene 101947425; test: ATG_trAR_XSP2: Attagene TRANS-FACTORIAL Multi-Species (XSP2) HepG2 Assay for turtle Androgen Receptor (AR) (AID 2283815);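 as to AC50: reporter mRNA from a Gal4 chimera of turtle AR measured by RT-PCR; potency for gain of reporter signal meaning activation above DMSO baseline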
Outline: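 Reporter transcripts were quantified via RT-PCR and capillary electrophoresis and fitted upward against DMSO. Transiently transfected human HepG2 cells carrying NR-Gal4 chimeras were exposed 24 h, with 3 nM 6-alpha-fluorotestosterone plus 1.5 nM norgestrel added.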

[5] = target: zebrafish Estrogen Receptor (ER1), esr1 (gene 259252) (UniProt P57717); test: ATG_zfER1_XSP2: Attagene TRANS-FACTORIAL Multi-Species (XSP2) HepG2 Assay for zebrafish Estrogen Receptor (ER1) (AID 2283816)
Sequence of zebrafish Estrogen Receptor (ER1), esr1 (gene 259252) (P57717 whole entry, looked up, the tested form may be a part): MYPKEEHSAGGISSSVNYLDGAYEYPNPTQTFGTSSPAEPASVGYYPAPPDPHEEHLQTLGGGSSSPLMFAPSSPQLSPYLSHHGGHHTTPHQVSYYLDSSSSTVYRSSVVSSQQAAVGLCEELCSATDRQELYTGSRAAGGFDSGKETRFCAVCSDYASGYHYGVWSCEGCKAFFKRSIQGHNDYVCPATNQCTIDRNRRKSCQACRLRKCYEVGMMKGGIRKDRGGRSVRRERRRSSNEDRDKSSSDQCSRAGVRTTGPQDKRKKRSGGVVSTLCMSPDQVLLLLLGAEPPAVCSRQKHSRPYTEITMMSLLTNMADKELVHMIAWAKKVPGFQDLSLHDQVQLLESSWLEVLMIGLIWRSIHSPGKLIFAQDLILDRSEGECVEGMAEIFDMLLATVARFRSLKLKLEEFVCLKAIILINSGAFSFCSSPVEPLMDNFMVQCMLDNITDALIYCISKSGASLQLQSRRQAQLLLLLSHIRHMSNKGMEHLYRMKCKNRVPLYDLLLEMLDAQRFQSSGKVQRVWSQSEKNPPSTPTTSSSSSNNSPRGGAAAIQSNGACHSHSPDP
Outline: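 After 24 h compound exposure, RNA from transfected HepG2 cells was reverse-transcribed and reporter transcripts resolved by capillary electrophoresis. The TRANS format reads exogenous zebrafish ER1-Gal4 chimera activity on GAL4-UAS elements; gain of signal against DMSO.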

[6] = target: chicken Estrogen Receptor (ERa), ESR1 (gene 396099) (UniProt P06212); test: ATG_chERa_XSP2: Attagene TRANS-FACTORIAL Multi-Species (XSP2) HepG2 Assay for chicken Estrogen Receptor (ERa) (AID 2283817);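 also: actives raise reporter signal above DMSO so AC50 reflects ER activation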
Sequence of chicken Estrogen Receptor (ERa), ESR1 (gene 396099) (P06212 whole entry, looked up, the tested form may be a part): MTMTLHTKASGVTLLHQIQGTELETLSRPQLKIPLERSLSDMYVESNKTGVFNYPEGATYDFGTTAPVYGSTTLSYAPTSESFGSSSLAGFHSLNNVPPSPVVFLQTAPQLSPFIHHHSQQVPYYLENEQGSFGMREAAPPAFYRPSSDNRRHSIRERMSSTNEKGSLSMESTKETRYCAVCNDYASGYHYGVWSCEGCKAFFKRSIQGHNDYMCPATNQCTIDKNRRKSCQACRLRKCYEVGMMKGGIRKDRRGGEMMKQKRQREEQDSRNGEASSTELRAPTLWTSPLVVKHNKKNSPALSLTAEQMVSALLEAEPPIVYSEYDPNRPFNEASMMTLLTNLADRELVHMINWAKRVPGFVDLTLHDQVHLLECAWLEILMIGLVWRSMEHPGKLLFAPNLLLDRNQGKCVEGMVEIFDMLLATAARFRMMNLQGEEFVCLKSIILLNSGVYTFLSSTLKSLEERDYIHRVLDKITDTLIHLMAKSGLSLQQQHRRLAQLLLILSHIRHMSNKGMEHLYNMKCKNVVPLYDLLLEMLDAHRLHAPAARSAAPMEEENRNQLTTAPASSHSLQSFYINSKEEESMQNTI
Outline: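 Exogenous chicken ERa-Gal4 chimera activity was assessed in transfected human liver HepG2 cells after 24 h of treatment. Induced reporter mRNA was quantified fluorescently by capillary electrophoresis, with DMSO as baseline.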

[7] = test system: zebrafish Estrogen Receptor (ER2a), gene 317734; test: ATG_zfER2a_XSP2: Attagene TRANS-FACTORIAL Multi-Species (XSP2) HepG2 Assay for zebrafish Estrogen Receptor (ER2a) (AID 2283818);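 also: hits raise reporter mRNA so AC50 reflects activation of zebrafish ER2a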
Outline: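 Multiplexed trans-reporter readout: RT-PCR then capillary electrophoresis of reporter transcripts after 24 h compound treatment. Human HepG2 carries transfected zebrafish ER2a-Gal4 chimera; 3 nM 6-alpha-fluorotestosterone plus 1.5 nM norgestrel present. Induction scored against DMSO.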

[8] = test system: chicken Androgen Receptor (AR), gene 422165; test: ATG_chAR_XSP2: Attagene TRANS-FACTORIAL Multi-Species (XSP2) HepG2 Assay for chicken Androgen Receptor (AR) (AID 2283819);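 also: hits raise reporter mRNA above DMSO so potency is for activation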
Outline: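 Readout is reporter mRNA induction via RT-PCR/capillary electrophoresis after 24 h chemical exposure, positive direction relative to DMSO. Transiently transfected HepG2 express chimeric chicken AR–GAL4; AR stimulated by 3 nM 6-alpha-fluorotestosterone and 1.5 nM norgestrel.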

[9] = target: human Androgen Receptor (AR), AR (gene 367) (UniProt P10275); test: ATG_hAR_XSP2: Attagene TRANS-FACTORIAL Multi-Species (XSP2) HepG2 Assay for human Androgen Receptor (AR) (AID 2283820)
Sequence of human Androgen Receptor (AR), AR (gene 367) (P10275 whole entry, looked up, the tested form may be a part): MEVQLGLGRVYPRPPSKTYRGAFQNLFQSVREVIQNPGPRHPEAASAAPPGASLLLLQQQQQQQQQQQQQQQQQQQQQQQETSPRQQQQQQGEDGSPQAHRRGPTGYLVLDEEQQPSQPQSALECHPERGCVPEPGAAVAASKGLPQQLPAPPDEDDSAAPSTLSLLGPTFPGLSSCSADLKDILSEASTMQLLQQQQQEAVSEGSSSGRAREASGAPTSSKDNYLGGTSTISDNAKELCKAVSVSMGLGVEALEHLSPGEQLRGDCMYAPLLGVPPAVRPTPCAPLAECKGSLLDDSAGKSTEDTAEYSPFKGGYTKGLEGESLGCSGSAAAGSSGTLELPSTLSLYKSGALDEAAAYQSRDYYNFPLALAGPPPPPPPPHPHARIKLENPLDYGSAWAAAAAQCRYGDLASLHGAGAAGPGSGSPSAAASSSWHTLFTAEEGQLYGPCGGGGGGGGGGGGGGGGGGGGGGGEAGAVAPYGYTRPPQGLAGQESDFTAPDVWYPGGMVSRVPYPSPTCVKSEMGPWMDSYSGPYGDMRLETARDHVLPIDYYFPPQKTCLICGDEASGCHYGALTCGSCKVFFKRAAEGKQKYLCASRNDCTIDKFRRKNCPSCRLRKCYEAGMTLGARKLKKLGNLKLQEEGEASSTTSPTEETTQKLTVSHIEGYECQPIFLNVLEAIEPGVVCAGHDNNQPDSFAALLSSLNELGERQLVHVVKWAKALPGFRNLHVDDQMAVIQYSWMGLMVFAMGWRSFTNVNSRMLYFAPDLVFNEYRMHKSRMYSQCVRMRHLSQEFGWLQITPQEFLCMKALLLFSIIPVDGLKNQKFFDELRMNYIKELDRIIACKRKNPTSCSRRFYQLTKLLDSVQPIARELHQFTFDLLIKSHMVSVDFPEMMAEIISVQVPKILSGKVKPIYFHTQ
Outline: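 Reporter transcripts were measured by RT-PCR and capillary electrophoresis 24 h post-dosing, with gain of signal fitted against DMSO. Transiently transfected HepG2 cells expressed chimeric NR-Gal4 on GAL4-UAS reporters, with AR stimulated by 3 nM 6-alpha-fluorotestosterone and 1.5 nM norgestrel.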

[10] = test system: zebrafish Estrogen Receptor (ER2b), gene 317733; test: ATG_zfER2b_XSP2: Attagene TRANS-FACTORIAL Multi-Species (XSP2) HepG2 Assay for zebrafish Estrogen Receptor (ER2b) (AID 2283823);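 also: fitted upward as reporter gain over DMSO so potency reflects activation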
Outline: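 HepG2 human liver cells transiently transfected with multiplexed GAL4-UAS reporter units expressing chimeric NR-Gal4 proteins; compounds dosed for 24 h. Reporter mRNA quantified by RT-PCR, 6-FAM labelling and capillary electrophoresis; gain-of-signal fitted against DMSO baseline.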

[11] = target: Estrogen receptor (Homo sapiens) (UniProt P03372); test: ATG_hERa_XSP2: Attagene TRANS-FACTORIAL Multi-Species (XSP2) HepG2 Assay for human Estrogen Receptor (ERa) (AID 2283827)
Sequence of Estrogen receptor (Homo sapiens) (P03372 whole entry, looked up, the tested form may be a part): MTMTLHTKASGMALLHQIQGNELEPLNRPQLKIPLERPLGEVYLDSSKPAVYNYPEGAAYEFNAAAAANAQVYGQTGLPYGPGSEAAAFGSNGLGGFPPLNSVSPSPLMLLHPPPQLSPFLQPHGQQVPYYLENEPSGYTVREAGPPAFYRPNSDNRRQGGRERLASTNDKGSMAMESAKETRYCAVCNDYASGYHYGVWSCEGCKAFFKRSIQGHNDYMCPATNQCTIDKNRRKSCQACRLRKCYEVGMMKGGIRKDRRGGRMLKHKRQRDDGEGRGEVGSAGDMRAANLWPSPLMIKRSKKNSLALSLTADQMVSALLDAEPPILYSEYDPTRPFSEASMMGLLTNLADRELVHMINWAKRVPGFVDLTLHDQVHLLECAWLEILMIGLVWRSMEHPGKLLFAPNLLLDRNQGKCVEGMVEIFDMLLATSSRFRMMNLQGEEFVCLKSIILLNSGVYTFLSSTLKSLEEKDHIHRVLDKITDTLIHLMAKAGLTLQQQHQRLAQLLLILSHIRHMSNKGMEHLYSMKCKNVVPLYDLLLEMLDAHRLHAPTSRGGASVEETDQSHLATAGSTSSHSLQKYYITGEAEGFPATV
Outline: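 Trans-activation of exogenous human ERa-Gal4 chimera read in HepG2 as reporter transcript after 24 h exposure; medium included 3 nM 6-alpha-fluorotestosterone and 1.5 nM norgestrel. Quantified by RT-PCR with capillary electrophoresis, positive-direction fitting against DMSO.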

[12] = test system: frog Estrogen Receptor (ER2), gene 100174814; test: ATG_frER2_XSP2: Attagene TRANS-FACTORIAL Multi-Species (XSP2) HepG2 Assay for frog Estrogen Receptor (ER2) (AID 2283828)
Outline: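 Induction of reporter mRNA, baseline set by DMSO, is the endpoint. The panel was run in transfected HepG2 cells over 24 h, with 3 nM 6-alpha-fluorotestosterone and 1.5 nM norgestrel present to stimulate androgen receptor.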

[13] = target: zebrafish Thyroid Hormone Receptor beta (TRb), thrb (gene 30607) (UniProt Q9PVE4); test: ATG_zfTRb_XSP1: Attagene TRANS-FACTORIAL Multi-Species (XSP1) HepG2 Assay for zebrafish Thyroid Hormone Receptor beta (TRb) (AID 2283809)
Sequence of zebrafish Thyroid Hormone Receptor beta (TRb), thrb (gene 30607) (Q9PVE4 whole entry, looked up, the tested form may be a part): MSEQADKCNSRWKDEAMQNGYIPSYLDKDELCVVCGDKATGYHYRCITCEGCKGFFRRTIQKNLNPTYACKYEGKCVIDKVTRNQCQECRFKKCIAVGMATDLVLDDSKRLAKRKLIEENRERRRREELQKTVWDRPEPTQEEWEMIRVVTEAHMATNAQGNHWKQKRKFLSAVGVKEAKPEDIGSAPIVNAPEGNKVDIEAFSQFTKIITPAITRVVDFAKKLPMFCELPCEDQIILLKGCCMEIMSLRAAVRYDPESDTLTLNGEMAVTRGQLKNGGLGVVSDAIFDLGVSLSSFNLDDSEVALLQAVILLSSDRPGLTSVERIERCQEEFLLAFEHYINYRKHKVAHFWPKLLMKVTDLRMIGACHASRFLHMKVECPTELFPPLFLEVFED
Outline: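 HepG2 cells transiently transfected with multiplexed GAL4-UAS reporter units expressing chimeric zebrafish TRb–Gal4. Dosed 24 h with 3 nM 6-alpha-fluorotestosterone present; reporter mRNA measured by RT-PCR, HpaI digestion and capillary electrophoresis; gain of signal versus DMSO.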

[14] = ATG_XTT_Cytotoxicity_XSP1: Cytotoxicity Assessment in the Attagene TRANS-FACTORIAL Multi-Species (XSP1) HepG2 Assay (AID 2283810)
Outline: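 XTT viability readout taken at 24 hours post-dosing in HepG2 liver cells co-treated with 3 nM 6-alpha-fluorotestosterone. Signal loss relative to DMSO controls reflects cytotoxicity.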

[15] = ATG_M_19_XSP2: Attagene TRANS-FACTORIAL Multi-Species (XSP2) HepG2 Assay for M32 Transcription Factor (Internal Marker) (AID 2283822)
Outline: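 Internal background marker in a multi-species nuclear receptor TRANS panel: transfected HepG2 cells exposed 24 h, with 3 nM 6-alpha-fluorotestosterone and 1.5 nM norgestrel present. Readout is RT-PCR of reporter transcripts resolved by capillary electrophoresis, gain-of-signal versus DMSO.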

[16] = ATG_M_32_XSP2: Attagene TRANS-FACTORIAL Multi-Species (XSP2) HepG2 Assay for M19 Transcription Factor (Internal Marker) (AID 2283826)
Outline: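 Read-out: reporter mRNA quantified by RT-PCR, FAM labeling, HpaI digestion and capillary electrophoresis, 24 h after dosing transfected HepG2 cells. Medium carried 3 nM 6-alpha-fluorotestosterone plus 1.5 nM norgestrel; gain of signal fitted against DMSO.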

[17] = target: Nuclear receptor subfamily 1 group I member 2 (Mus musculus) (UniProt O54915); test: ATG_mPXR_XSP2: Attagene TRANS-FACTORIAL Multi-Species (XSP1) HepG2 Assay for mouse Pregnane X Receptor (PXR) (AID 2283831)
Sequence of Nuclear receptor subfamily 1 group I member 2 (Mus musculus) (O54915 whole entry, looked up, the tested form may be a part): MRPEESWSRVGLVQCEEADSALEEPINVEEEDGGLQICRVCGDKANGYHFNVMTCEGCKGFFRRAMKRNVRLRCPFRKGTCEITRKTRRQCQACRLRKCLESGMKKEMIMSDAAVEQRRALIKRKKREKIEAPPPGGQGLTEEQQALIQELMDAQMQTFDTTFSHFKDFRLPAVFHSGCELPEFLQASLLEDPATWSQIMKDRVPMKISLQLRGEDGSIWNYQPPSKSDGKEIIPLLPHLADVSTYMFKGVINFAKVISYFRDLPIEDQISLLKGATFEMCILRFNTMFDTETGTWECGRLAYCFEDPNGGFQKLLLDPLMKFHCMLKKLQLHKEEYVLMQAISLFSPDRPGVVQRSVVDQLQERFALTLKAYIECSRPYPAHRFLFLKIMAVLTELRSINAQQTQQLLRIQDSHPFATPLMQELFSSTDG
Outline: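 Reporter transcripts measured after 24 h dosing by RT-PCR with 6-FAM labelling, HpaI digestion and capillary electrophoresis. Transiently transfected HepG2 with NR-Gal4 chimeras; increase over DMSO baseline scored.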

[18] = target: GAL4 Transcription Factor (Internal Marker), GAL4 (gene 855828) (UniProt P04386); test: ATG_GAL4_XSP2: Attagene TRANS-FACTORIAL Multi-Species (XSP2) HepG2 Assay for GAL4 Transcription Factor (Internal Marker) (AID 2283814);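 also: GAL4 reporter mRNA background control in MRTU transfected cells not a receptor target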
Sequence of GAL4 Transcription Factor (Internal Marker), GAL4 (gene 855828) (P04386 whole entry, looked up, the tested form may be a part): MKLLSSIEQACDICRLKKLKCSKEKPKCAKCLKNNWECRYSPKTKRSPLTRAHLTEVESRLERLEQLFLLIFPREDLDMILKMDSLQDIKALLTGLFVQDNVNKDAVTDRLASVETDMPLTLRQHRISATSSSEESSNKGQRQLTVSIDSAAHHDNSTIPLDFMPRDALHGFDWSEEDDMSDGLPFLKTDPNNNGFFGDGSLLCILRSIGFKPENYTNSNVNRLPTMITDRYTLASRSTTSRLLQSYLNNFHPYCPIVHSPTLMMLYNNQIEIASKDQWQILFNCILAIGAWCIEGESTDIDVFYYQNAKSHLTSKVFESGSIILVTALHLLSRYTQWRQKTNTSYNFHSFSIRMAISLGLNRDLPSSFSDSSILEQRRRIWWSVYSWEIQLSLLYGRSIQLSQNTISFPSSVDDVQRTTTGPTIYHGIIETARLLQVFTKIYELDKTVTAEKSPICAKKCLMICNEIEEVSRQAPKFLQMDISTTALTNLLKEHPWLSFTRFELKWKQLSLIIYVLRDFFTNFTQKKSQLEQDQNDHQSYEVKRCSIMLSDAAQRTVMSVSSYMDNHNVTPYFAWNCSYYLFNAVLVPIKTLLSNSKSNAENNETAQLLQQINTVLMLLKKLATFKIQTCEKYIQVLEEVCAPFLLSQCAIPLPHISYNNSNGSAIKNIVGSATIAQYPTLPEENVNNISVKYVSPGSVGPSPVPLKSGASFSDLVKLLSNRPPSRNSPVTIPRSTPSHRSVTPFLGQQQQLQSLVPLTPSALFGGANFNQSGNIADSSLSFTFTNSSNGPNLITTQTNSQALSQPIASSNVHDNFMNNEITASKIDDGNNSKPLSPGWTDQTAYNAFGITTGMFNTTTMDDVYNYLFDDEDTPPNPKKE
Outline: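 Background-control readout: gain-of-signal fitted against DMSO. After 24 h exposure of transfected HepG2 (MRTU, GAL4-UAS reporters; 3 nM 6-alpha-fluorotestosterone, 1.5 nM norgestrel present), transcripts quantified by RT-PCR and capillary electrophoresis fluorescence.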

[19] = test system: frog Androgen Receptor (AR), gene 399456; test: ATG_frAR_XSP2: Attagene TRANS-FACTORIAL Multi-Species (XSP2) HepG2 Assay for frog Androgen Receptor (AR) (AID 2283824);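 also: reporter mRNA from GAL4-UAS units driven by Xenopus AR-Gal4 chimera; actives raise reporter signal above DMSO so AC50 reflects agonist-like induction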
Outline: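 Reporter transcript induction, read by RT-PCR with fluorescent capillary electrophoresis, in human liver HepG2 cells carrying an exogenous Xenopus AR-Gal4 fusion and GAL4-driven reporters; chemical exposure 24 hours, activity scored upward against DMSO controls.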

[20] = test system: zebrafish Androgen Receptor (AR), gene 100005148; test: ATG_zfAR_XSP2: Attagene TRANS-FACTORIAL Multi-Species (XSP2) HepG2 Assay for zebrafish Androgen Receptor (AR) (AID 2283825);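 also: hits raise reporter mRNA above DMSO so AC50 reflects agonist-type gain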
Outline: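 After 24 h compound exposure in medium with 3 nM 6-alpha-fluorotestosterone plus 1.5 nM norgestrel, HepG2 cells carrying zebrafish AR–GAL4 reporter constructs were assessed for reporter mRNA gain by RT-PCR and capillary electrophoresis.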

Measured: AC50

CCC(=O)O[C@H]1CC[C@H]2[C@@H]3CCC4=CC(=O)CC[C@]4(C)[C@H]3CC[C@]12C
active: [2] 17.3 nM and 5.27 nM | [6] 12.6 nM and 25.4 nM | [7] 27.7 nM and 13.2 nM | [8] 24.7 nM | [10] 29.8 nM and 27.2 nM | [11] 10.5 nM and 7.8 nM | [12] 29.8 nM
inactive: [1] | [3] | [4] | [5] | [8] | [9]

ClC(Cl)=C(c1ccc(Cl)cc1)c1ccc(Cl)cc1
inactive: [13] | [14] | [5] | [7] | [15] | [16] | [17]
active: [2] 10 µM | [6] 3270 nM | [10] 7900 nM | [11] 5.03 µM | [12] 10000 nM

CC(C)(O)C(=O)Nc1ccc([N+](=O)[O-])c(C(F)(F)F)c1
inactive: [14] | [1] | [2] | [3] | [18] | [5] | [6] | [7] | [16] | [12] | [17]
active: [13] 50 µM | [10] 36100 nM | [11] 100 µM

CC(c1ccc(O)cc1)(c1ccc(O)cc1)c1ccc(O)cc1
inactive: [1] | [2] | [4] | [5] | [6] | [7] | [8] | [15] | [10] | [19] | [16] | [11] | [12]
active: [8] 314 nM | [10] 688 nM | [19] 267 nM

Clc1ccc(C(c2ccccc2Cl)C(Cl)(Cl)Cl)cc1 (stereo not given)
inactive: [13] | [14] | [1] | [3] | [5]
active: [2] 1.14 µM | [6] 656 nM | [7] 1.58 µM | [10] 998 nM | [12] 824 nM | [17] 5.09 µM

C[C@]12CCC(=O)C=C1CC[C@@H]1[C@@H]2CC[C@@]2(C)[C@H]1CC[C@]2(C)O
active: [2] 0.0021 µM | [4] 3.41 nM | [5] 51.6 nM | [6] 2.03 nM | [7] 0.0025 µM | [8] 0.725 nM | [10] 8.34 nM | [19] 7.39 nM | [20] 2.51 nM | [11] 0.000744 µM | [12] 11.6 nM
inactive: [13] | [14] | [1]
